High-throughput results from PubChem.
MsrA inh: bovine MsrA enzyme inhibitors, primary screen, biochemical, absorbance, HTS | 0.75% of 360,000 active | inhibition, % at 15.5 µM | Methionine sulfoxide reductase A (Bos taurus) | purified bovine MsrA, absorbance read-out | AID 651718, 2012;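 also: 0% = vehicle wells with enzyme and 100% = reference inhibitor wells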
NPR1 activator: GC-A stimulated cGMP production enhancers – HEK293 GC-A cells, cGMP TR-FRET, EC30 ANP, primary screen | activation, % at 10 µM | 0% at EC30 ANP, 100% saturating ANP | AID 1671463, 2021 | Atrial natriuretic peptide receptor 1 (Homo sapiens), P16066 | 0.14% of 370,000 active; in the data active = activation above about 40%
Target sequence (P16066 whole entry, looked up): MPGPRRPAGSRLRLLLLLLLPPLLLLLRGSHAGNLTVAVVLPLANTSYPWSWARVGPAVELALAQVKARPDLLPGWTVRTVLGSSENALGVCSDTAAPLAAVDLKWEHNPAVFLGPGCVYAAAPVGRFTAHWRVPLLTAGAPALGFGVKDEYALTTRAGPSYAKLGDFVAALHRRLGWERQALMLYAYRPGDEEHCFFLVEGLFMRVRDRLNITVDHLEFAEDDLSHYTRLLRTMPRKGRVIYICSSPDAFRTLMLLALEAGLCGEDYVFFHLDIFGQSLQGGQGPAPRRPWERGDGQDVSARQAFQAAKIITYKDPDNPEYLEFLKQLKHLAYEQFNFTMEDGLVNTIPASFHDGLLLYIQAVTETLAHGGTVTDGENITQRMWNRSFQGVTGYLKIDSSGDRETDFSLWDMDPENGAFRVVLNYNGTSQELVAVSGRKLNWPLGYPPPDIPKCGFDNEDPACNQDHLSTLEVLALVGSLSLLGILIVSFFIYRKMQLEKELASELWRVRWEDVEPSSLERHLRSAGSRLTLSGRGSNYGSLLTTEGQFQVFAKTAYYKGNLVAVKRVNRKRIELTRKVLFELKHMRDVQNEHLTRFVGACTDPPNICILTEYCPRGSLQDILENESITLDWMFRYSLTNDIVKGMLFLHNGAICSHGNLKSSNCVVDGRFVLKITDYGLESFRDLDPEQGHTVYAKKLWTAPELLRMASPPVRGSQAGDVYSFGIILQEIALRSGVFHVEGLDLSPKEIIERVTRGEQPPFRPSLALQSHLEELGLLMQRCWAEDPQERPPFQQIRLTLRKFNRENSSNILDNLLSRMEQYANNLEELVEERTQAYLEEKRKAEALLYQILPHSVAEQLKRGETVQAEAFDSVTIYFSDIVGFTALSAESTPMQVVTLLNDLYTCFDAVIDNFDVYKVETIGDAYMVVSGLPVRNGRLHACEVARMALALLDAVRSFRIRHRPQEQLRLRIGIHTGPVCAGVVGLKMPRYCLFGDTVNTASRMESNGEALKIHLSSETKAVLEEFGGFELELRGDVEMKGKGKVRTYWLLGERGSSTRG
MsrA act: bovine MsrA enzyme activators, primary screen, biochemical, absorbance, HTS; 0.3% of 360,000 active; purified bovine MsrA, absorbance read-out; AID 602163, 2012; Methionine sulfoxide reductase A (Bos taurus); activation, % at 10.6 µM; in the data active = activation above about 7.5%;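 also: 0% = vehicle and 100% = reference activator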
GC-B act: human GC-B receptor activators, primary screen, HEK293 GC-B cells, cGMP TR-FRET, EC30 CNP. Atrial natriuretic peptide receptor 2 (Homo sapiens), P20594. 0% at EC30 CNP, 100% saturating CNP. activation, % at 10 µM. 0.11% of 370,000 active. AID 1920062, 2024;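 active = activation at 10 µM reaching about 35% in either raw or pattern-adjusted values, limit read from the data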
MsrA activ conf: bovine MsrA activators, retest, confirmation, biochemical, absorbance, HTS; shares compounds with MsrA act; purified bovine MsrA, absorbance read-out; activation, % at 10.6 µM; 12% of 1,000 active; AID 602270, 2012; in the data active = activation above about 4%;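 also: enzyme coupled to thioredoxin and thioredoxin reductase with NADPH; 0% = vehicle wells and 100% = reference activator wells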
MsrA conf: bovine MsrA inhibitors, retest, confirmation, biochemical, absorbance, HTS. shares compounds with MsrA inh. purified bovine MsrA, absorbance read-out. inhibition, % at 15.5 µM. 41% of 2,300 active;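 also: coupled to thioredoxin reductase with NADPH and selenocystamine and DMSO as substrate; 0% = vehicle only and 100% = full effect of reference inhibitor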
Active calls of the source: *; nt = not tested or not shown. In the library only some 1.2% were active in any assay of this set; here they are far more common. Rule as the data show it, unless noted: active = inhibition above about 4.5%; inactive = the rest.

SMILES | MsrA inh | NPR1 activator | MsrA act | GC-B act | MsrA activ conf | others
COc1ccc(-c2nnc(SCC(=O)NN=C(C)c3cccc4ccccc34)n2-c2ccccc2)cc1 | nt | -21 | nt | -13 | nt
O=C1C=C(NCc2ccccc2)c2ccccc2C1=O | 2 | -7 | 9.4* | 2 | 8.9*
O=S(=O)(Nc1cc(Sc2ncn[nH]2)c(O)c2ccccc12)c1ccccc1 | 63* | 9 | 14* | 6 | 1 | MsrA conf=0
O=C(Nc1ccc2nc(-c3ccco3)[nH]c2c1)c1ccco1 | 5.1* | 2 | -3 | 0 | nt | MsrA conf=4
CC(C)(C)c1cc(NC(=O)c2ccco2)n(-c2ccccc2)n1 | 1 | 2 | 16* | 0 | -1
CCCN(CC1CC1)C(=O)CN1C(=O)C2CCCCN2C(=O)c2ccccc21 (configuration not stated) | nt | -2 | nt | -7 | nt
Fc1cccc(Nc2nc3ccccc3n3nnnc23)c1 | 3 | 0 | -7 | -6 | nt
O=C(NN=Cc1ccc(OC(F)F)cc1)c1ccc(NS(=O)(=O)c2cccs2)cc1 | 5.5* | -3 | -5 | -1 | nt | MsrA conf=3
CC[C@@H](CCCc1ccccc1OC)CCS(=O)(=O)C(C)(C)C | nt | -6 | nt | -6 | nt
Cc1ccc(C)c(NC(=O)c2cccc3c2-c2ccccc2C3=O)c1 | nt | -7 | nt | 1 | nt
O=C(c1cnn2c(C(F)F)cc(-c3ccccc3)nc12)N1CCOCC1 | 2 | 4 | -6 | 3 | nt
CCOc1ccc(-n2c(SCC(=O)NN=Cc3ccc(C(=O)O)cc3)nnc2-c2cccnc2)cc1 | nt | 2 | nt | 5 | nt
COc1ccc(-c2cc(NC(=O)Cc3c[nH]c4ccccc34)ccc2Nc2cccnc2)cc1F | 1 | 6 | nt | 1 | nt
COc1cccc(CNC(=S)OC2CCC23CCC(c2ccccc2)CC3)c1 (configuration not stated) | nt | -1 | nt | -2 | nt
O=C1CC(c2ccccc2)CC(O)=C1C=Nc1ccc(Cl)cc1 (configuration not stated) | 0 | -1 | -4 | -4 | nt
CCOC(=O)[C@@]12CCC3=C1N(CCC3)C(=O)[C@H](CC(=O)NCCCCc1ccccc1)C2 | nt | 2 | nt | 1 | nt
CC(C)(C)c1ccc(NC(=O)COC(=O)c2ccc([N+](=O)[O-])s2)cc1 | 0 | -3 | 10* | 1 | 4.3*
COC(=O)CCCNC(=O)c1ccc2oc(CCCc3ccccc3)nc2c1 | 1 | 3 | 11* | -3 | -2
Nn1cnnc1N/N=C/c1ccc(Cl)c([N+](=O)[O-])c1 | 1 | 4 | 18* | 3 | 1
COc1cccc(-n2cn[nH]c2=S)c1 | 1 | 0 | 7.8* | 4 | 0
C[n+]1c(-c2ccccc2)cc2c(=Cc3ccc([N+](=O)[O-])cc3)c3ccccc3n21 | 11* | 5 | 20* | -2 | 17* | MsrA conf=0
CCOC(=O)c1c(NC(=O)C(=O)N/N=C/c2ccc(O)c(OC)c2)sc2c1CCCCC2 | 5.0* | -2 | -1 | -1 | nt | MsrA conf=3
CC(C)(C)OC(=O)NCc1cc2c(cc1/C=C/S(=O)(=O)NC1CCCC1)OCO2 | nt | -2 | nt | -1 | nt
Cc1ccc(OCC(=O)N/N=C\c2c(C)[nH]n(-c3ccccc3)c2=O)c([N+](=O)[O-])c1 | 2 | 1 | 11* | 1 | -1
O=C(CCN1CCN(c2ccccc2)CC1)Nc1ccc(Cl)cc1 | 0 | 5 | 0 | 0 | nt
SMILES | MsrA inh | NPR1 activator | MsrA act | GC-B act | MsrA activ conf | others
COc1cc(/C=C/C(=O)c2c(O)ccc3c(C)cc(=O)oc23)ccc1O | 6.9* | -3 | -8 | -2 | nt | MsrA conf=6.1*
O=c1[nH]c(=S)[nH]cc1Oc1ccc(Cl)cc1Cl | 0 | 8 | 8.8* | 5 | 4.7*
O=C(OCc1nnc(-c2ccccc2)o1)c1ccc([N+](=O)[O-])s1 | 9.3* | -1 | 18* | -1 | 24* | MsrA conf=7.2*
Cc1noc(C)c1NC(=O)Nc1ccc2c(c1)C(=O)N([C@@H](C)CO)C[C@@H](C)[C@H](CN(C)S(=O)(=O)c1ccc(F)cc1)OCCCC[C@H](C)O2 | nt | -1 | nt | 4 | nt
Cc1c(/C(O)=C2\C(=O)C(=O)N(CCN(C)C)C2c2cccnc2)cnn1-c1ccccc1 (configuration not stated) | 3 | -1 | -5 | 7 | nt
Cc1noc(C)c1NC(=O)N(C)C[C@H]1Oc2ccc(NC(=O)Nc3ccc(C(F)(F)F)cc3)cc2C(=O)N([C@H](C)CO)C[C@@H]1C | -1 | -2 | 19* | -1 | 0
CC1OC2CC(=O)OC2C2=C1C(=O)c1c(O)cccc1C2=O (configuration not stated) | 8.5* | 20 | 17* | 16 | 11* | MsrA conf=6.8*
O=S1(=O)CCOC[C@H](c2ccccc2)N1Cc1cccc(F)c1 | 0 | 1 | 11* | 0 | -1
O=C(COC(=O)c1ccc(Sc2ncn[nH]2)c([N+](=O)[O-])c1)Nc1cccc(Cl)c1F | nt | -1 | nt | -4 | nt
Cc1ccc(C(=O)N2CCC[C@@H]2C(=O)N2CCC[C@@H]2C(=O)NCc2ccccc2)cc1 | 0 | -3 | nt | 3 | nt
COc1ccc(-c2ccc(CCC(=O)O)o2)cc1 | 2 | 1 | -17 | -3 | nt
O=C(O)c1cccc(N/N=C/c2cn(-c3ccccc3)nc2-c2cccs2)c1 | 13* | -3 | -3 | -5 | nt | MsrA conf=7.3*
C#CCOCCOCCOCCNc1nc(N2CCN(C(=O)[C@H]([C@@H](C)CC)n3cc(CCC(=O)O)nn3)CC2)nc(N2CCN(C(=O)[C@H](C)n3cc(CCCN=C(N)N)nn3)CC2)n1 | 1 | 4 | -2 | -2 | nt
O=C(NCC1CCCO1)C(=O)N/N=C/c1cc(Cl)ccc1O (configuration not stated) | 1 | 5 | -1 | -2 | nt
CC(OC(=O)CNC(=O)C12CC3CC(CC(C3)C1)C2)C(=O)Nc1ccc(S(N)(=O)=O)cc1 (configuration not stated) | 0 | 3 | 9.1* | -2 | 3
CCOC(=O)C1=CCN(S(=O)(=O)c2ccc(Br)cc2)C1c1ccc(Br)cc1 (configuration not stated) | 0 | -20 | nt | -12 | nt
CN(C)c1ccc(C=c2c3cc(O)ccc3n3c2cc(-c2ccccc2)[n+]3C)cc1 | 2 | -38 | 17* | -7 | 8.1*
COc1ccccc1NC(=O)COC(=O)C12CC3CC(CC(Cl)(C3)C1)C2 | -1 | -4 | 15* | 2 | -2
O=[N+]([O-])c1ccc(-[n+]2nc(-c3ccccc3)nn2-c2ccccc2)cc1 | 26* | -1 | 7.8* | -2 | 4.8* | MsrA conf=25*
Cc1cccc(NC(=O)CN2C(=O)N/C(=C\c3ccccc3OCc3ccc(C(=O)O)cc3)C2=O)c1 | 3 | -1 | -7 | -2 | nt
CCOc1cc(/C=C2\C(=O)ON=C2c2ccccc2)cc(Br)c1O | 4 | 22 | -8 | 7 | nt
CCCCOc1ccc(C(=O)N/C(=C/C=C/c2ccccc2)C(=O)NCCO)cc1 | 4 | -1 | -10 | 1 | nt
CC1(CC(=O)N/N=C/c2ccc(-c3ccc(Cl)cc3)o2)OCCO1 | 7.7* | 11 | -10 | -3 | nt | MsrA conf=4.8*
CCN(CC)C(=O)CC[C@@H]1CC[C@]2(CCCN(Cc3cccs3)C2)O1 | nt | -3 | nt | 6 | nt
N#Cc1c(-c2ccccc2)[nH]c(=S)[nH]c1=O | 5.0* | 5 | 6 | 0 | nt | MsrA conf=3
Cc1ccc(NS(=O)(=O)c2ccc3c(c2)C(=O)c2ccccc2C3=O)c(C)c1 | 10* | 1 | 12* | 1 | 5.8* | MsrA conf=32*
